According to PubChem BioAssay (NCATS):
Inconclusive results are not listed. A number with no mark means an inactive call. The source made the active and inactive calls. Calls come from the whole dose curve.
% is set by controls: 0 for no effect and ±100 for the full control effect.

What follows are compounds tested against Nucleoprotein (Lymphocytic choriomeningitis virus (strain Armstrong)) (UniProt P09992) (assay: qHTS for Inhibitors of the Functional Ribonucleoprotein Complex (vRNP) of Lymphocytic Choriomeningitis Arenaviruses (LCMV): LCMV Primary Screen - GLuc reporter signal (AID 1347086; note: nearly all actives have a fitted effect of over 70% in size)). Details: LCMV minigenome vRNP cell assay, Gaussia luciferase reporter; series mostly up to 57.5 µM; activity change, negative = inhibition: at the top concentration.
Sequence of Nucleoprotein (Lymphocytic choriomeningitis virus (strain Armstrong)) (P09992 whole entry, looked up): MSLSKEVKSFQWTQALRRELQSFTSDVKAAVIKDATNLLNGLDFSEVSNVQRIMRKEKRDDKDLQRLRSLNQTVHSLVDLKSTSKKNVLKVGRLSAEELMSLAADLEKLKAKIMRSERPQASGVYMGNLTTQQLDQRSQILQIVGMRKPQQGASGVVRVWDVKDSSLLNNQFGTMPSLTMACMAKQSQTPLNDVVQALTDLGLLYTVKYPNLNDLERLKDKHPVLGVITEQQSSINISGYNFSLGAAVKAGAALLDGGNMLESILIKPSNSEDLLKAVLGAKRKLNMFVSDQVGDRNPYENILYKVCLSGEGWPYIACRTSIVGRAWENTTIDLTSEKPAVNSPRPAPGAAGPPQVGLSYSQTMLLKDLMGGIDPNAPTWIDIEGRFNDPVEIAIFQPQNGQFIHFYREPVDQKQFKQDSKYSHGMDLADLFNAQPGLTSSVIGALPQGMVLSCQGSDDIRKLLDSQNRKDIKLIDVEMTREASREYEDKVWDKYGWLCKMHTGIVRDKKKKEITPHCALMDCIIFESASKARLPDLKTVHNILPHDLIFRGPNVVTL
With `CC1(C)OC[C@@H](COC(=O)CCc2ccc(OC[C@@H](O)CNCCNC(=O)N3CCOCC3)cc2)O1` the “activity change, negative = inhibition” value was 8.3%. With `C=Cc1c(C)c2cc3[nH]c(cc4nc(cc5nc(cc1[nH]2)C(C)=C5CCC(=O)O)C(CCC(=O)O)=C4C)c(C)c3C=C` the Potency was “inactive”. With `CN(C)CCCN1c2ccccc2Sc2ccccc21` the Potency was “inactive”. For `COC(=O)C1=C(C)NC(C)=C(C(=O)OCCCN2CCC(c3ccccc3)(c3ccccc3)CC2)C1c1cccc([N+](=O)[O-])c1` (stereo not given), the “activity change, negative = inhibition” value was -30.3%. In the case of `C[N+]12CCC(CC1)C(OC(=O)C(O)(c1ccccc1)c1ccccc1)C2` (stereo not given), the “activity change, negative = inhibition” value is reported as -2.71%. `CCCCCC(=O)O[C@]1(C(C)=O)CC[C@H]2[C@@H]3CCC4=CC(=O)CC[C@]4(C)[C@H]3CC[C@@]21C` was tested, and the “activity change, negative = inhibition” value was -5.85%. With `O=C(O)Cc1ccc2c(c1)C(=O)c1ccccc1CO2` the “activity change, negative = inhibition” value was 4.86%. `Cn1cc(C(=O)[C@@H]2CCc3nc[nH]c3C2)c2ccccc21` was tested, and the “activity change, negative = inhibition” value was 2.67%. For `CC1(C)S[C@@H]2[C@H](N=CN3CCCCCC3)C(=O)N2[C@H]1C(=O)O`, the “activity change, negative = inhibition” value was 17.5%. For `NC(=O)CC[C@@H](N)C(=O)O`, the “activity change, negative = inhibition” value was 1.46%. For `C[C@]12CC[C@@H]3c4ccc(O)cc4CC[C@H]3[C@@H]1CC[C@@H]2OC(=O)CCC1CCCC1`, the “activity change, negative = inhibition” value was -0.799%. In the case of `O=C(CCCCC(=O)Nc1c(I)cc(I)c(C(=O)O)c1I)Nc1c(I)cc(I)c(C(=O)O)c1I`, the “activity change, negative = inhibition” value is reported as 23.4%. `CCCCC1(COC(=O)CCC(=O)O)C(=O)N(c2ccccc2)N(c2ccccc2)C1=O` was tested, and the “activity change, negative = inhibition” value was 30.6%. In the case of `OCc1cc(C(O)CNCCCCCCOCCCCc2ccccc2)ccc1O` (stereo not given), the Potency is reported as “inactive”. For `CCCSS/C(CCO)=C(\C)N(C=O)Cc1cnc(C)nc1N`, the “activity change, negative = inhibition” value was -33.4%.
